Results as given in PubChem BioAssay (NCATS).
Records with an inconclusive call do not appear. Active and inactive are the calls of the source. Unless noted, calls follow the shape of the dose curve; as a rule, active = well fitted curve in the direction sought with a large enough effect; inconclusive = small, poorly fitted or top-dose-only effect, or another doubt; inactive = no such curve, though single readings can be large; an effect the other way counts as inactive or inconclusive.

Legend:
[1] = MultiTox-Fluor Cytotoxicity Assay - LYMP1-001 - Dead Cells (AID 946)
How it was run: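 In this qHTS, 15 uM tetraoctylammonium bromide defined 100% and DMSO defined basal activity. Lymphoblastoid cells (LYMP1-001, 2500 per well) received compound for 16 hr at 37 C before a fluorogenic dead-cell substrate readout at 485/520 nm.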

[2] = MultiTox-Fluor Cytotoxicity Assay - LYMP1-001 - Live Cells (AID 947)
Description: NIH Chemical Genomics Center [NCGC]
NIH Molecular Libraries Screening Centers Network [MLSCN]
National Institutes of Environmental Health Sciences [NIEHS]
National Toxicology Program [NTP]
We have developed a 1536-well cell-based assay for quantitative high throughput screening (qHTS) against a number of cell lines to determine in vitro cytotoxicity of small molecules. This particular assay uses a human lymphoblastoid cell line (LYMP1-001) purchased from Coriell Institute.
NCGC Assay Protocol Summary:
The MultiTox-Fluor Cytotoxicity Assay (Promega) is a homogeneous method to simultaneously measure the relative number of live and dead cells in culture by detecting changes in cell membrane integrity. There are two fluorogenic peptide substrates in the assay reagent. Viable cells are determined when the cell-permeant substrate (GF-AFC) enters the cell and is cleaved by protease from live cells resulting in liberated fluorophore. This live-cell protease activity restricted to viable cells is proportional to cell number. The dead cells are determined by using fluorogenic cell-impermeant peptide substrate (bis-AAF-R110) which cleaved by dead cell proteases leaking from damaged cell membrane.
Using the MultiTox-Fluor Cytotoxicity Assay, the relative number of live cells was measured in the lymphoblastoid cell line with complete culture medium following compound treatment for 16 hours. The assay was performed in opaque black Kalypsys 1536-well plates. In the screen, tetraoctylammonium bromide was used as positive control. Library compounds were measured for their ability to cause acute toxicity in the cell line, as reflected by a decrease in live cell protease activity, in a concentration-dependent manner. […] AC50 values were determined from concentration-response data modeled with the standard Hill equation.
qHTS protocol for MultiTox-Fluor Cytotoxicity assay
[Step] [Parameter] [Value] [Description]
1. Reagent; 5 uL; 2500 lymphoblastoid cells/well
2. Time; 5 hr; 37 C incubation
4. Controls; 23 nL; Tetraoctylammonium bromide 6.4pM to 92 uM
5. Time; 16 hr; 37 C incubation
6. Reagent; 5 uL; MuliTox-Fluor Assay reagent
7. Time; 60 min; Room Temperature
8. Detection; live-cell fluorescence (Ex/Em=405/510); EnVision plate reader
Keywords: cell viability, cytotoxicity, lymphoblastoid cell line, fluorescence, NTPHTS, NTPHTS_NCGC, NIEHS, EPA, DSSTox, MLSMR, MLSCN, NIH Roadmap, qHTS, NCGC

[3] = Cell Viability - LYMP1-002 - Assay at 16 hr (AID 948)
How it was run: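 LYMP1-002 human lymphoblastoid cells, 2500/well; 5 hr 37 C; cpd 16 hr 37 C; CellTiter-Glo 30 min RT; luminescence (ATP). Concentration-response, Hill-fit AC50. Pos ctrl tetraoctylammonium bromide.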

[4] = MultiTox-Fluor Cytotoxicity Assay - LYMP1-002 - Live Cells (AID 955)
How it was run: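 After 16 h compound exposure at 37 C, live LYMP1-002 lymphoblastoid cells (2500/well) were quantified by cleavage of cell-permeant GF-AFC substrate, read at 405/510 nm after 60 min. Concentration-response fitted with Hill equation for AC50.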

[5] = MultiTox-Fluor Cytotoxicity Assay - LYMP1-002 - Dead Cells (AID 960); also: nearly all actives have a fitted effect of over 60% in size
How it was run: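 Dead-cell fluorescence (Ex/Em 485/520) after 16 h compound exposure at 37 C of LYMP1-002 lymphoblastoid cells in complete medium; AC50 by Hill equation, with data scaled between DMSO and 15 uM tetraoctylammonium bromide.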

[6] = MultiTox-Fluor Cytotoxicity Assay - LYMP1-003 - Dead Cells (AID 961); also: nearly all actives have a fitted effect of over 70% in size
How it was run: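 Acute toxicity is scored as increased dead-cell protease activity in human lymphoblastoid LYMP1-003 cells after 16 h compound exposure in complete culture medium. Activity is normalized to DMSO basal and 15 uM tetraoctylammonium bromide as full response.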

[7] = MultiTox-Fluor Cytotoxicity Assay - LYMP1-003 - Live Cells (AID 962);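 also: cells exposed to compound for 16 hours at 37 °C; cytotoxic hits lower the live-cell protease signal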
How it was run: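 Live-cell protease activity (GF-AFC substrate, 405/510 nm, 60 min at room temperature) after 16 h, 37 C compound exposure of human lymphoblastoid LYMP1-003 cells; concentration-response fitted to the Hill equation for AC50.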

[8] = Cell Viability - LYMP1-003 - Assay at 24 hr (AID 963)
How it was run: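 Concentration-response qHTS: ATP loss measured by CellTiter-Glo luminescence after 24 h compound exposure at 37 C. Cells were LYMP1-003 human lymphoblastoid, 2500 per well. AC50 derived via standard Hill equation modeling.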

[9] = Cell Viability - LYMP1-003 - Assay at 40 hr (AID 964); also: series mostly up to about 92 µM; nearly all actives have a fitted effect of over 60% in size
How it was run: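 Viability is taken as cellular ATP, read by CellTiter-Glo luminescence after 40 h of compound exposure at 37 C. Cells: human lymphoblastoid line LYMP1-003 at 2500/well; AC50 values derived by Hill-equation fitting of concentration-response data.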

[10] = Cell Viability - LYMP2-003 (AID 965);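 also: cells exposed to compounds for 24 h before reading; nearly all actives have a fitted effect of over 50% in size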
How it was run: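 CellTiter-Glo luminescence (cellular ATP) after 24 h compound exposure at 37 C in complete medium; 2500 cells/well, 5 h settling beforehand. Concentration-response fitted to standard Hill equation for AC50. Tetraoctylammonium bromide served as positive control.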

[11] = Cell Viability - LYMP2-004 (AID 966); also: nearly all actives have a fitted effect of over 65% in size
How it was run: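 AC50 values come from Hill modelling of concentration-dependent loss of intracellular ATP, measured by CellTiter-Glo luminescence. Human LYMP2-004 lymphoblastoid cells (2500/well) were exposed to compound for 24 h at 37 C.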

[12] = Cell Viability - LYMP2-005 (AID 967); also: series mostly up to about 92 µM
How it was run: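 Steps: seed 2500 LYMP2-005 cells/well, incubate 5 h at 37 C, add compound, incubate 24 h at 37 C, add CellTiter-Glo, wait 30 min at RT, read luminescence. Concentration-response data fitted to Hill equation for AC50.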

[13] = Cell Viability - LYMP2-009 (AID 968); also: series mostly up to about 92 µM; nearly all actives have a fitted effect of over 55% in size
[14] = Cell Viability - LYMP2-011 (AID 969); also: nearly all actives have a fitted effect of over 60% in size
How it was run: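 Cytotoxicity qHTS with ATP content as read-out: lymphoblastoid cells (2500/well) exposed to compound for 24 h at 37 C, then luciferase luminescence measured. Concentration-response data fitted with the standard Hill equation to give AC50.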

[15] = Cell Viability - LYMP2-013 (AID 970); also: series mostly up to about 92 µM; nearly all actives have a fitted effect of over 55% in size
How it was run: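 qHTS cytotoxicity: ATP-dependent luminescence (CellTiter-Glo, 30 min room temperature) read after 24 h compound exposure at 37 C of 2500 LYMP2-013 lymphoblastoid cells per well. Concentration-response fitted with Hill equation to give AC50.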

[16] = Cell Viability - LYMP2-015 (AID 971); also: nearly all actives have a fitted effect of over 55% in size
How it was run: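 Cytotoxicity readout: decrease in intracellular ATP (CellTiter-Glo luminescence) in 2500 LYMP2-015 lymphoblastoid cells/well after 24 h compound exposure at 37 C. Concentration-response data fitted with the standard Hill equation to give AC50.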

[17] = Cell Viability - LYMP2-017 (AID 972); also: series mostly up to about 92 µM; nearly all actives have a fitted effect of over 55% in size
How it was run: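 CellTiter-Glo luminescence (cellular ATP, 30 min RT) measured cytotoxicity after 24 hr compound treatment at 37 C. Cells were a human lymphoblastoid line, LYMP2-017, plated at 2500/well and incubated 5 hr first; concentration-response fitted with Hill equation for AC50.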

[18] = biological target: Pyruvate kinase PKM (Homo sapiens) (UniProt P14618); experiment: qHTS Assay for Activators of Human Muscle Pyruvate Kinase (AID 954; active = well fitted curve in the direction sought with a large enough effect, not every such curve was filed as active)
Pyruvate kinase PKM (Homo sapiens), sequence (P14618 whole entry, looked up): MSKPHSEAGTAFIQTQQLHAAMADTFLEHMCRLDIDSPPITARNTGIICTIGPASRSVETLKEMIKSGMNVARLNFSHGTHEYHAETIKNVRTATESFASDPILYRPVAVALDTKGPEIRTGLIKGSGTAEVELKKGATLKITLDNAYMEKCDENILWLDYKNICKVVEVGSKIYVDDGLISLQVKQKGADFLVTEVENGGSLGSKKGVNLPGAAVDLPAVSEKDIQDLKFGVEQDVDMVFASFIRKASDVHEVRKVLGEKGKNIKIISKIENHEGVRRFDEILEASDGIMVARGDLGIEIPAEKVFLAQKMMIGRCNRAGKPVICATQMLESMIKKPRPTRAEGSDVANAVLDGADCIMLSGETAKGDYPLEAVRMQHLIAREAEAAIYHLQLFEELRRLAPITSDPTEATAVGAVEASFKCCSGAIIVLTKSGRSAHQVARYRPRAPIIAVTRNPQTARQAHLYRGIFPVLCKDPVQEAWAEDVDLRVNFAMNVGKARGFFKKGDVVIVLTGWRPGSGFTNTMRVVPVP
How it was run: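 Screening used highly purified human pyruvate kinase M2 under submaximal activity, with PEP at its Km and ADP below Km. After an hour at room temperature, ATP was read by luciferase luminescence.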

Measured: Potency

COc1cc(Cc2cnc(N)nc2N)cc(OC)c1OC
inactive: [1] | [2] | [3] | [4] | [5] | [6] | [7] | [8] | [9] | [10] | [11] | [12] | [13] | [14] | [15] | [16] | [17]

NC(=Nc1ccccc1)Nc1ccccc1
inactive: [1] | [2] | [3] | [4] | [5] | [6] | [7] | [8] | [9] | [10] | [11] | [12] | [13] | [14] | [15] | [16] | [17]

CCCCNC(=O)NS(=O)(=O)c1ccc(C)cc1
inactive: [1] | [2] | [3] | [4] | [5] | [6] | [7] | [8] | [9] | [10] | [11] | [12] | [13] | [14] | [15] | [16] | [17]

Cc1ccc(S(=O)(=O)NC(=O)NN2CCCCCC2)cc1
inactive: [18]

CN=C(NC#N)NCCSCc1nc[nH]c1C
inactive: [1] | [2] | [3] | [4] | [5] | [6] | [7] | [8] | [9] | [10] | [11] | [12] | [13] | [14] | [15] | [16] | [17]

NC(=O)N1c2ccccc2C=Cc2ccccc21
inactive: [1] | [2] | [3] | [18] | [4] | [5] | [6] | [7] | [8] | [9] | [10] | [11] | [12] | [13] | [14] | [15] | [16] | [17]

O=C(O)CN(CCN(CC(=O)O)CC(=O)O)CCN(CC(=O)O)CC(=O)O
inactive: [18]

CCc1cccc(N(C)C(N)=Nc2cccc3ccccc23)c1
inactive: [18]
